Measurements taken from the supplement of paper PMC10037445.
Over roughly 2,900 compounds, “IRF Lucia reporter activity, fold change vs agonist alone” has its median near 0.9; the highest 2% begin near 2.8. The entries come from a sample that favours the highest values as a whole.

Legend:
[1] = test system: RAW-Dual; test: IRF Lucia reporter activity, fold change vs agonist alone; higher = enhanced IRF activity; conditions: agonist: MPLA (TLR4) […]
How it was run: (§1)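 Library stock was pin-tooled at 50 nL into 384-well plates of RAW-Dual macrophages (50,000 cells/well, DMEM), followed 1 h later by a PRR agonist, and the cells were kept at 37 °C, 5% CO2. Supernatant collected after 20 hours was read for IRF by QuantiLuc luminescence and for NF-κB by QuantiBlue absorbance at 620 nm. Reporter activity is fold change over agonist-alone wells, and a well counted as cytotoxic when its IncuCyte confluency was below 70% of agonist controls in both mask sets.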

[2] = test system: RAW-Dual; test: IRF Lucia reporter activity, fold change vs agonist alone; cytotoxicity flag (confluency mask): not cytotoxic; higher = enhanced IRF activity
How it was run: as §1

[3] = library stock concentration (final ~1000-fold dilution): 10 mM, cytotoxicity flag (confluency mask): not cytotoxic
[4] = agonist: 3'3'-cGAMP (STING) 10 ug/mL

CCS(=O)(=O)O.COC(=O)c1ccc2c(c1)NC(=O)/C2=C(\Nc1ccc(N(C)C(=O)CN2CCN(C)CC2)cc1)c1ccccc1
IRF Lucia reporter activity [1, 3]: 0.215

CN1CCC(COc2cnc(-c3cccc(Cn4nc(-c5cccc(C#N)c5)ccc4=O)c3)nc2)CC1 (library stock concentration (final ~1000-fold dilution): 10 mM)
IRF Lucia reporter activity [2, 4]: 0.676 | IRF Lucia reporter activity ([2]; agonist: LPS (TLR4) 0.1 ug/mL): 3.96

OCCn1cc(-c2ccc3c(c2)CC/C3=N\O)c(-c2ccncc2)n1
IRF Lucia reporter activity [1, 3]: 0.784

COc1ccc2cc(-c3[nH]c(-c4ccc(S(C)=O)cc4)nc3-c3ccncc3)ccc2c1 (configuration not stated) (library stock concentration (final ~1000-fold dilution): 10 mM)
IRF Lucia reporter activity [2, 4]: 0.0441 | IRF Lucia reporter activity ([2]; agonist: LPS (TLR4) 0.1 ug/mL): 0.466

CN(C)CCOc1ccc(-c2nc(-c3ccncc3)c(-c3ccc4c(c3)CC/C4=N\O)[nH]2)cc1 (library stock concentration (final ~1000-fold dilution): 10 mM)
IRF Lucia reporter activity [2, 4]: 0.992 | IRF Lucia reporter activity ([2]; agonist: LPS (TLR4) 0.1 ug/mL): 3.04

Cc1nnc(NC(=O)c2nc(S(=O)(=O)Cc3ccc(F)cc3)ncc2Cl)s1 (library stock concentration (final ~1000-fold dilution): 10 mM)
IRF Lucia reporter activity [2, 4]: 0.0452 | IRF Lucia reporter activity ([2]; agonist: LPS (TLR4) 0.1 ug/mL): 0.308

NC1C(O)OC(CO)C(O)C1O (configuration not stated) (library stock concentration (final ~1000-fold dilution): 10 mM)
IRF Lucia reporter activity [2, 4]: 0.143 | IRF Lucia reporter activity ([2]; agonist: LPS (TLR4) 0.1 ug/mL): 0.267

CN1CCC(CNc2ccc3ncc(-c4cccc(OC(F)(F)F)c4)n3n2)CC1
IRF Lucia reporter activity [1, 3]: 1.07

CN1CCC(COc2cnc(-c3cccc(Cn4nc(-c5cccc(C#N)c5)ccc4=O)c3)nc2)CC1
IRF Lucia reporter activity [1, 3]: 1.37

CN1CCC(CNc2ccc3ncc(-c4cccc(OC(F)(F)F)c4)n3n2)CC1 (library stock concentration (final ~1000-fold dilution): 10 mM)
IRF Lucia reporter activity [2, 4]: 1.03 | IRF Lucia reporter activity ([2]; agonist: LPS (TLR4) 0.1 ug/mL): 0.089

CC(C)CCn1c(CN2CCN(C(=O)C3CC3)CC2)nc2c1c(=O)n(C)c(=O)n2C (library stock concentration (final ~1000-fold dilution): 10 mM)
IRF Lucia reporter activity [2, 4]: 0.987 | IRF Lucia reporter activity ([2]; agonist: LPS (TLR4) 0.1 ug/mL): 0.989

CC(C)N(CCC(c1ccccc1)c1cc(CO)ccc1O)C(C)C (configuration not stated)
IRF Lucia reporter activity [1, 3]: 0.986

CCS(=O)(=O)O.COC(=O)c1ccc2c(c1)NC(=O)/C2=C(\Nc1ccc(N(C)C(=O)CN2CCN(C)CC2)cc1)c1ccccc1 (library stock concentration (final ~1000-fold dilution): 10 mM)
IRF Lucia reporter activity [2, 4]: 0.0841 | IRF Lucia reporter activity ([2]; agonist: LPS (TLR4) 0.1 ug/mL): 0.246

OCCn1cc(-c2ccc3c(c2)CC/C3=N\O)c(-c2ccncc2)n1 (library stock concentration (final ~1000-fold dilution): 10 mM)
IRF Lucia reporter activity [2, 4]: 0.614 | IRF Lucia reporter activity ([2]; agonist: LPS (TLR4) 0.1 ug/mL): 0.658

COc1ccc2cc(-c3[nH]c(-c4ccc(S(C)=O)cc4)nc3-c3ccncc3)ccc2c1 (configuration not stated)
IRF Lucia reporter activity [1, 3]: 0.798

CC(C)=CCC[C@](C)(O[C@@H]1O[C@H](CO)[C@@H](O)C(O)[C@H]1O)[C@H]1CC[C@]2(C)[C@H]1[C@H](O)CC1[C@@]3(C)CC[C@H](O)C(C)(C)[C@@H]3[C@@H](O[C@@H]3O[C@H](CO)[C@@H](O)[C@H](O)[C@H]3O[C@@H]3O[C@@H](C)[C@H](O)[C@@H](O)[C@H]3O)C[C@]12C (some centres not stated) (library stock concentration (final ~1000-fold dilution): 10 mM)
IRF Lucia reporter activity [2, 4]: 1.16 | IRF Lucia reporter activity ([2]; agonist: LPS (TLR4) 0.1 ug/mL): 1.03

CN(C)CCOc1ccc(-c2nc(-c3ccncc3)c(-c3ccc4c(c3)CC/C4=N\O)[nH]2)cc1
IRF Lucia reporter activity [1, 3]: 1.04

CCCCCCCCCCCCCC(=S)NCCCCC(NC(=O)OCc1ccccc1)C(=O)Nc1ccccc1 (configuration not stated) (library stock concentration (final ~1000-fold dilution): 10 mM)
IRF Lucia reporter activity [2, 4]: 0.949 | IRF Lucia reporter activity ([2]; agonist: LPS (TLR4) 0.1 ug/mL): 1.09

CC(C)N(CCC(c1ccccc1)c1cc(CO)ccc1O)C(C)C (configuration not stated) (library stock concentration (final ~1000-fold dilution): 10 mM)
IRF Lucia reporter activity [2, 4]: 0.857 | IRF Lucia reporter activity ([2]; agonist: LPS (TLR4) 0.1 ug/mL): 0.982

CCCC1CC(C(=O)NC(C(C)Cl)C2OC(SC)C(OP(=O)(O)O)C(O)C2O)N(C)C1 (configuration not stated)
IRF Lucia reporter activity ([1]; library stock concentration (final ~1000-fold dilution): 10 mM water, cytotoxicity flag (confluency mask): not cytotoxic): 1.42

CCCC1CC(C(=O)NC(C(C)Cl)C2OC(SC)C(OP(=O)(O)O)C(O)C2O)N(C)C1 (configuration not stated) (library stock concentration (final ~1000-fold dilution): 10 mM water)
IRF Lucia reporter activity [2, 4]: 1.23 | IRF Lucia reporter activity ([2]; agonist: LPS (TLR4) 0.1 ug/mL): 0.95

CCOC(=O)C1=C(COCCN)NC(C)=C(C(=O)OC)C1c1ccccc1Cl.O=S(=O)(O)c1ccccc1 (configuration not stated)
IRF Lucia reporter activity ([1]; library stock concentration (final ~1000-fold dilution): 10 mM, cytotoxicity flag (confluency mask): cytotoxic (confluency <70% of control)): 3.36

CCCC(=O)OCOC(=O)C1=C(C)NC(C)=C(C(=O)OC)C1c1cccc(Cl)c1Cl (configuration not stated) (library stock concentration (final ~1000-fold dilution): 10 mM)
IRF Lucia reporter activity [2, 4]: 1.02 | IRF Lucia reporter activity ([2]; agonist: LPS (TLR4) 0.1 ug/mL): 0.873

CCCC(=O)OCOC(=O)C1=C(C)NC(C)=C(C(=O)OC)C1c1cccc(Cl)c1Cl (configuration not stated)
IRF Lucia reporter activity [1, 3]: 0.992

COC(=O)C1=C(C)NC(C)=C(C(=O)OCC(C)C)C1c1ccccc1[N+](=O)[O-] (configuration not stated) (library stock concentration (final ~1000-fold dilution): 10 mM)
IRF Lucia reporter activity [2, 4]: 0.585 | IRF Lucia reporter activity ([2]; agonist: LPS (TLR4) 0.1 ug/mL): 0.872

COC(=O)C1=C(C)NC(C)=C(C(=O)OCC(C)C)C1c1ccccc1[N+](=O)[O-] (configuration not stated)
IRF Lucia reporter activity [1, 3]: 0.508

COC(=O)C1=C(C)NC(C)=C(C(=O)OC)C1c1ccccc1[N+](=O)[O-]
IRF Lucia reporter activity [1, 3]: 0.406
